Assay outcomes from PubChem BioAssay.
Hits are enriched below; roughly 7.6% of the tested compounds scored in any of these assays.
VP16 counter = counter-screen for ROR gamma inhibitors: Gal4-VP16 reporter | AID 2546 | Drosophila S2 Gal4-VP16 UAS-luciferase, luminescence, 20 h | actives 3.5% (n = 310,000) | Potency, µM (doses to about 53.6 µM), most hits filed as inhibitors;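 further: Gal4-VP16 expression switched on by copper sulfate through the metallothionein promoter; nearly all actives have a fitted effect of over 50% in size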
RORg inh = blocks mouse ROR gamma transcriptional activity. P51450. Drosophila S2 Gal4-RORgamma UAS-luciferase reporter, 20 h. Potency, µM (doses to about 53.6 µM), most hits filed as inhibitors. actives 5.4% (n = 310,000). AID 2551; further: nearly all actives have a fitted effect of over 60% in size
Target sequence (P51450 whole entry, looked up, the tested form may be a part): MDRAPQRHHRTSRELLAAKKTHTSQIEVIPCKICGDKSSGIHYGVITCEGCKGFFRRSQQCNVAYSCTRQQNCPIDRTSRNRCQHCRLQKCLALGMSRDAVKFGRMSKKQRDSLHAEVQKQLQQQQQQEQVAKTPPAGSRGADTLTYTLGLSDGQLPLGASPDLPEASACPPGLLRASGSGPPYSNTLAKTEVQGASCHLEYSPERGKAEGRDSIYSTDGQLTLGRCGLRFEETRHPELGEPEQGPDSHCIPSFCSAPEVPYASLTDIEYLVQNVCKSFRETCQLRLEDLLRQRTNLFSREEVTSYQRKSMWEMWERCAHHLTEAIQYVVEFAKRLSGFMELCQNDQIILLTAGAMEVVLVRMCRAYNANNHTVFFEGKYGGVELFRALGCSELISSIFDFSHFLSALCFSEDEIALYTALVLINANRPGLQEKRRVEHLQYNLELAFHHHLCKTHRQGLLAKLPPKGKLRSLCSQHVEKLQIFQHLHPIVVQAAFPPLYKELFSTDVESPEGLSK
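ROR gamma transcriptional activity was tracked as Gal4-UAS luciferase output in stably transfected Drosophila Schneider cells, with compound added 1 hr before 700 uM copper sulfate induction and a 20 hr ambient-temperature incubation.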
Giardia kill = kills Giardia lamblia; AID 540267; actives 0.15% (n = 340,000); Giardia lamblia trophozoite viability; activity change, % at 7.66 µM, hits read low; in the data active means activity change below about -80%; inconclusive means between about -30% and that limit;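 further: parasites exposed to compound for two days anaerobically before the ATP read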
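Compounds were tested on trophozoites seeded at 100 cells/well and held 48 hrs at 37 deg C anaerobically. An ATP-based luminescent kit measured the remaining live cells.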
p53 reactivator = re-activators of mutant p53 | actives 0.063% (n = 320,000) | Potency, µM (highest dose often 92.2 µM), hits mostly activators | H1299 p53-A138V BP100-luciferase reporter, luminescence, 24 h | AID 504706; further: nearly all actives have a fitted effect of over 45% in size
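p53-null H1299 cells stably carrying temperature-sensitive p53-A138V and a BP100-luciferase reporter were pinned with compounds (4-point, 1:5 series) and held 24 hrs at 37 deg C. Luminescence was read 10 min after detection reagent.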
BRCA1 expr act = activators of BRCA1 expression | actives 1.1% (n = 380,000) | MCF7-BRCA1-FFLuc reporter, luminescence, 48 h; response scale: scaled: vehicle 0%, 10 µM genistein 100% | Potency, µM (series often up to 46.1 µM), actives largely listed as activators; further: nearly all actives have a fitted effect of over 80% in size
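Compounds are tested at multiple concentrations on MCF7 BRCA1-luciferase reporter cells seeded at 2000 per well; after 48 h, a single luminescence end-point is taken and curves fitted to the normalized data.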
ELG1 repair inh = ELG1-dependent DNA repair inhibition. HEK293T ELG1-luciferase reporter, luminescence, 16 h; DNA damage induced by 5-fluorouridine. Potency, µM (highest dose often 46.1 µM), actives largely listed as inhibitors. actives 2.3% (n = 330,000). AID 504467; further: nearly all actives have a fitted effect of over 55% in size
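DMSO vehicle served as the neutral condition. Each well held 2,000 cells given 5-fluorouridine plus compound; after 16 hr at 37 °C/5% CO2, ONE-Glo was added and luciferase measured 30 min later.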
A number is an active result; 0 = inactive; ? = inconclusive; - = no result shown; ! = not confirmed by another sample; [ ] = another dose, or the depositor's remark. Unless noted, the call rests on the fitted dose curve; in most records, active means well fitted curve in the direction sought with a large enough effect; inconclusive means small, poorly fitted or top-dose-only effect, or another doubt; inactive means no such curve, though single readings can be large; an effect the other way counts as inactive or inconclusive.

SMILES | VP16 counter | RORg inh | Giardia kill | p53 reactivator | BRCA1 expr act | ELG1 repair inh
CCC1=NN(C(=O)COc2ccccc2)C(O)(c2ccncc2)C1 (stereo not given) | 0 | 0 | 0 | 0 | 0 | 0
O=C(Nc1ccccc1N1CCN(C(=O)c2ccc(Cl)cc2)CC1)c1ccc([N+](=O)[O-])o1 | ? | 0 | -89 | 0 | 0 | 0
COC(=O)N[C@@H](CCc1ccccc1)[C@]1(C(C)=O)CCCC1=O | 0 | ? | - | - | - | -
COc1ccc(CC(=O)Nc2cc3oc4ccccc4c3cc2OC)cc1 | 0 | 0 | 0 | ? | ? | ?
C=CCN1C(=O)N(c2ccc(F)cc2)C(=O)C1CC(=O)Nc1ccc(Cl)cc1 (stereo not given) | 0 | 0 | 0 | 0 | 0 | 0
COC(=O)c1ccc(CSc2nc3c([nH]c4ccccc43)c(=O)n2-c2cc(C)cc(C)c2)o1 | - | - | - | - | 0 | -
CC(SC1CCCC1)C(=O)NC(C)(C#N)C(C)C (stereo not given) | 0 | 0 | 0 | 0 | 0 | 0
CCOC(=O)NC(=O)COC(=O)CCCSc1nc2ccccc2s1 | 8.91µM | 7.08µM | 0 | 0 | 0 | 0
CCN1CCN(C(=S)NC(=O)c2cc(OC)c(OC)c(OC)c2)CC1 | - | - | 0 | 0 | 0 | 0
CCOc1ccccc1C(=O)NCC(=O)OCC(=O)NCCc1ccc(S(N)(=O)=O)cc1 | 0 | 0 | 0 | 0 | 0 | 0
Cc1ccc(C(=O)NNC(=O)c2ccoc2C)s1 | - | - | 0 | 0 | 0 | ?
O=C(NC1CCCCC1)C(=O)c1c[nH]c2ccccc12 | 0 | 0 | 0 | ? | 13µM | ?
O=c1oc2c(O)c(O)cc3c(=O)oc4c(O)c(O)cc1c4c23 | ? | 0 | 0 | 0 | 0 | 0
COCCN(C(=O)Nc1ccc(OC)cc1OC)C1CCN(C(C)=O)CC1 | 0 | 0 | 0 | 0 | 0 | 0
COc1ccccc1Nc1cc(C(=O)N2CCc3ccccc3C2)c2ccccc2n1 | 0 | 0 | - | 0 | - | ?
CN(C(=O)CSC1=NCCS1)c1ccccc1 | 0 | 0 | 0 | 0 | 0 | 0
CC(=O)N1c2ccc(S(=O)(=O)N3CCC(C(=O)N4CCC(C)CC4)CC3)cc2CC1C (stereo not given) | 0 | 0 | 0 | 0 | 0 | ?
COc1ccc(C(=O)c2c[nH]c3ccccc23)cc1 | 0 | 0 | 0 | - | 3.55µM | -
CC(Sc1ncnc2sc(-c3ccccc3)cc12)C(N)=O (stereo not given) | 0 | 12.6µM | 0 | 0 | 10µM | ?
CSCC[C@H](NC(=O)c1ccco1)c1nnc2ccccn12 | 0 | 0 | 0 | ? | 0 | 0
CC(C)(C)[C@@H]1C=C(C(=O)Nc2ccccc2)O[C@H](OCc2ccc(CO)cc2)C1 | 0 | 0 | 0 | 0 | 0 | 7.3µM
CCC(=O)c1ccc(OCc2ccc(C#N)cc2)cc1 | 0 | ? | 0 | ? | 3.55µM | ?
O=C(c1cc(-c2cccnc2)nc2ccccc12)N1CCCc2ccccc21 | 0 | 0 | 0 | 0 | 0 | 20.6µM
CCOC(=O)Cc1csc(NC(=S)NC(=O)c2ccccc2)n1 | 0 | ? | 0 | 0 | 0 | 0
COCCCn1c(-c2ccc(S(=O)(=O)N3CCOCC3)cc2)csc1=Nc1ccccc1 | 0 | 0 | 0 | 0 | 0 | 6.5µM
SMILES | VP16 counter | RORg inh | Giardia kill | p53 reactivator | BRCA1 expr act | ELG1 repair inh
O=C(NCc1ccncc1)C(=O)Nc1nc(C23CC4CC(CC(C4)C2)C3)cs1 | 0 | 0[10 µM] | 0 | 0 | 0 | 18.4µM
CNc1ccccc1C(C)(C)c1cc(-c2cc(C)cc(C)c2)no1 | 0 | 0 | 0 | 0 | 0 | 0
COc1ccc(O)c(/C=N/Nc2nc(C)cc(-c3ccccc3)n2)c1 | - | - | 0 | - | 0 | -
Cc1c(C(=O)Nc2cccc(S(=O)(=O)N3CCCC3)c2)oc2ccccc12 | 0 | 0 | 0 | 0 | 0 | 0
COc1ccc2c(c1)C(=O)[C@H](O)[C@@H](c1ccc(OC)c(Br)c1)O2 | 12.6µM! | 7.08µM | 0 | 0 | 0 | 0
Cc1ccccc1NC(=O)COC(=O)/C=C/c1cn(-c2ccccc2)nc1-c1cccnc1 | 0 | 0 | 0 | 0 | 0 | ?
Cc1ccc(S(=O)(=O)N2CCN(C(=O)n3ccnc3)CC2)cc1 | - | - | 0 | 0 | 0 | ?
O=C1CC(=O)N(CCNc2ncc(C(F)(F)F)cc2Cl)C(=O)N1 | 0 | 0 | 0 | 0 | 0 | 0
Cc1cc(NC(=O)c2ccc([N+](=O)[O-])o2)ccc1NC(=O)c1ccco1 | 0 | 0 | -94 | 0 | 0 | ?
Cc1cccc(NC(=S)NCc2ccc(F)cc2)c1C | 5µM | 3.5µM | 0 | - | 0 | 0
Cn1cc(Cl)c(-c2n[nH]c(=S)n2C2CCCCC2)n1 | ? | 6.3µM | 0 | 0 | 0 | 0
CCOc1ccc(OCCn2nnc3ccccc3c2=O)cc1 | 0 | 0 | 0 | 0 | 1µM | ?
CCOc1ccccc1NC(=S)N1CCN(c2nc(-c3ccc(F)cc3)cs2)CC1 | ? | 11.2µM | 0 | 0 | 0 | ?
COc1ccc(-c2cc(C(=O)N3CCOCC3)no2)cc1 | ? | 10µM | 0 | 0 | 0 | ?
O=C(Nc1cccc(S(=O)(=O)N2CCOCC2)c1)c1cc(S(=O)(=O)N2CCOCC2)c(Cl)cc1Cl | - | - | 0 | - | 0 | -
FC(F)(F)c1cccc(-c2nc3nc(Cl)c(Cl)nc3[nH]2)c1 | 5.62µM | 10µM | 0 | ? | 0 | ?
O=C(c1ccc(-c2nc3ccccc3s2)s1)N1CCOCC1 | ? | 4.5µM | -84 | 0 | ? | ?
COc1cc(/C=N/NC(=S)NC2CC3C=CC2C3)cc(OC)c1OC (stereo not given) | 4.5µM | 1.8µM | 0 | 0 | 0 | 18µM
O=C(CNS(=O)(=O)c1ccc(Br)cc1)N1CCN(c2ccc(F)cc2)CC1 | 0 | 0 | 0 | 0 | 0 | ?
CN1CCN(C(=O)c2cc3sc4ccccc4c3s2)CC1 | 0 | 0 | 0 | 0 | 0 | ?
COc1cccc(Nc2ncc3ncc(=O)n(Cc4ccc(F)cc4)c3n2)c1 | 0 | 0 | - | - | - | -
O=C(Nc1ccc(Cl)cn1)C1CCN(c2ncnc3c2nc2n3CCCCC2)CC1 | ? | ? | 0 | ? | 0 | 2.1µM
COc1cc(/C=N/NC(N)=S)cc(Br)c1OCc1ccccc1F | 4.47µM | 1µM | 0 | 0 | 0 | 23.1µM
COc1ccc(NC(=O)N(Cc2cc3ccc(OC)cc3[nH]c2=O)CC2CCCO2)cc1 (stereo not given) | 0 | 0 | 0 | 0 | 0 | 10µM
O=C(Cn1cnc(S(=O)(=O)N2CCCCC2)c1)NCc1ccco1 | 0 | 0 | 0 | 0 | 0 | 0
